According to PubChem BioAssay (EPA / NIEHS):
Activity calls are given as the source filed them. How the source made its calls: active means hit-call score of the fitted dose curve at least 0.9, where 1 is the maximum; inactive means score below 0.9.

Assay: APR_HepG2_NuclearSize_1hr: Apredica 1-hour HepG2 Assay for Nuclear Size (AID 2282670)
Conditions: high-content imaging, actives raise or lower the signal
Method: APR_HepG2_1hr is a cell-based, multiplexed-readout assay that uses HepG2, a human liver cell line, with measurements taken at 1 hour after chemical dosing in a 384-well plate.APR_HepG2_NuclearSize_1hr is one of 10 assay component(s) measured or calculated from the APR_HepG2_1hr assay. It is designed to make measurements of cell phenotype, a form of morphology reporter, as detected with fluorescence intensity signals by HCS Fluorescent Imaging technology.Data from the assay component APR_HepG2_NuclearSize_1hr was analyzed into 1 assay endpoint. This assay endpoint, APR_HepG2_NuclearSize_1hr, was analyzed with bidirectional fitting relative to DMSO as the negative control and baseline of activity. Using a type of morphology reporter, measures of all nuclear dna for gain or loss-of-signal activity can be used to understand the signaling at the nuclear-level. Furthermore, this assay endpoint can be referred to as a primary readout, because this assay has produced multiple assay endpoints where this one serves a signaling function. To generalize the intended target to other relatable targets, this assay endpoint is annotated to the cell morphology intended target family, where the subfamily is organelle conformation.
Cells were treated with dimethyl sulfoxide (DMSO) as a solvent control at a final concentration of 0.5% v/v or with compounds in DMSO with a resulting final DMSO concentration of 0.5% v/v. Compound treatment was done at concentrations of 0.39, 0.78, 1.56, 3.12, 6.24, 12.5, 25, 50, 100, and 200 uM in duplicate on each plate. Cells were treated with compounds for 1, 24, or 72 hr. Carbonyl […] m-chloro-phenylhydrazone (CCCP) and taxol were used as positive controls for mitochondrial function and cytoskeletal stability, respectively; DMSO served as the negative control for this experiment. Cells were fixed by the direct addition of 50 uL formaldehyde in Hank's Balanced Salt Solution (HBSS) to a final concentration of 3.7%. After incubation in the fixation medium for 30 min at room temperature (293-298 K), cells were rinsed twice with HBSS and treated with cell permeabilization buffer (16 uL of 0.5% Triton X-100) for 10 min at room temperature (293-298 K) before labeling. For mitochondrial membrane potential and mitochondrial measurements, pre-fixed cells were incubated with 50 uL of MitoTracker Red CMXRos (Invitrogen) at a concentration of 250 nM for 30 min before fixation. In the remaining cases, post-fixed cells were labeled by incubation with a multiplexed mixture of primary antibodies in HBSS for 60 min at room temperature (293-298 K) to detect immunoreactivity of c-Jun (1:500), phospho-histone H3 (1:100), phospho-histone H2A.x (1:200), p53 (1:400), alpha-tubulin (1:200) and Hoechst 33342 (2 ug/mL). Cells were labeled for multiplexed imaging on two separate plates: a) Hoechst 33342, MitoTracker Red, phospho-histone H3, and alpha-tubulin, and b) Hoechst 33342, phospho-histone H2A.x, and c-Jun. A final rinse with HBSS (50 uL) was performed before analysis. The primary and secondary antibodies for the proteins were phospho-histone H3 (rabbit anti-phospho-histone H3 and FITC-donkey anti-rabbit IgG), phospho-histone H2A.x (mouse anti-phospho-histone H2A.x and FITC-donkey anti-mouse IgG), c-Jun (rabbit anti-phospho-c-Jun and Cy3-donkey anti-rabbit IgG), p53 (sheep anti-p53 and Cy5-donkey anti-sheep IgG), alpha-tubulin (mouse anti-alpha-tubulin and Cy5-donkey anti-mouse IgG). These antibodies are available as the CellCiphr HepG2 assay kit (Millipore).Digital images of each well were captured using a Cellomics ArrayScan VTI (Thermo Scientific Cellomics) (0.8 NA objective, 0.63x optical coupler, and XF-93 filter set) at 20x magnification. The images were acquired using the autofocus feature of the ArrayScan instrument, which entails the following steps. First, the camera focuses on channel 1 (Hoechst 33342), where nuclei are identified. Second, a Z offset of 1 um is used for capturing mitochondria (MitoTracker Red). […]

| SMILES | outcome | AC50 |
| --- | --- | --- |
| Cc1cnc(C2=NC(C)(C(C)C)C(=O)N2)c(C(=O)O)c1 (stereo not given) | inactive | – |
| Nc1c(Cl)c(F)nc(OCC(=O)O)c1Cl | inactive | – |
| COC(=O)c1c(C(F)F)nc(C(F)(F)F)c(C2=NCCS2)c1CC(C)C | inactive | – |
| CCN(CC)c1nc(C)cc(OP(=S)(OC)OC)n1 | inactive | – |
| CC(C)=CC1C(C(=O)OCc2coc(Cc3ccccc3)c2)C1(C)C (stereo not given) | inactive | – |
| CCC(C)n1c(=O)[nH]c(C)c(Br)c1=O (stereo not given) | inactive | – |
| CCCCOCN(C(=O)CCl)c1c(CC)cccc1CC | inactive | – |
| CO/N=C(/C1=NOCCO1)c1ccccc1Oc1ncnc(Oc2ccccc2Cl)c1F | inactive | – |
| CC(C)C1(C)N=C(c2ncccc2C(=O)O)NC1=O (stereo not given) | inactive | – |
| COC(=O)NC(=S)Nc1ccccc1NC(=S)NC(=O)OC | inactive | – |
| CS(=O)(=O)c1cc(C(F)(F)F)ccc1C(=O)c1cnoc1C1CC1 | inactive | – |
| COCC(=O)N(c1c(C)cccc1C)C(C)C(=O)OC (stereo not given) | inactive | – |
| CC(C)(C)C(=O)C(Oc1ccc(Cl)cc1)n1cncn1 (stereo not given) | inactive | – |
| CCOP(=S)(OCC)Oc1nc(Cl)n(C(C)C)n1 | inactive | – |
| C=CCOC(=O)C(C)(C)OC(=O)c1cc(-n2c(=O)cc(C(F)(F)F)n(C)c2=O)ccc1Cl | inactive | – |
| O=C(Nc1ccccc1-c1ccc(Cl)cc1)c1cccnc1Cl | inactive | – |
| O=c1n(Cl)c(=O)n(Cl)c(=O)n1Cl | inactive | – |
| CC(C)Oc1cccc(NC(=O)c2ccccc2C(F)(F)F)c1 | inactive | – |
| CCNC(=O)NC(=O)C(C#N)=NOC | inactive | – |
| CCOc1nc(C(Cl)(Cl)Cl)ns1 | inactive | – |

| SMILES | outcome | AC50 |
| --- | --- | --- |
| COc1cc(Cl)c(OC)cc1Cl | inactive | – |
| CCOc1cc(C(C)(C)C)ccc1C1COC(c2c(F)cccc2F)=N1 (stereo not given) | inactive | – |
| CCCCC(O)(Cn1cncn1)c1ccc(Cl)cc1Cl (stereo not given) | inactive | – |
| CN/C(=N\[N+](=O)[O-])NCc1cnc(Cl)s1 | inactive | – |
| CCCC(=NOCC)C1=C(O)CC(CC(C)SCC)CC1=O (stereo not given) | inactive | – |
| Cc1c(COC(=O)[C@@H]2[C@H](/C=C(\Cl)C(F)(F)F)C2(C)C)cccc1-c1ccccc1 | inactive | – |
| CC(C)Nc1nc(Cl)nc(NC(C)C)n1 | inactive | – |
| CNC(=O)Oc1cccc2ccccc12 | inactive | – |
| CSC(=O)c1c(C(F)F)nc(C(F)(F)F)c(C(=O)SC)c1CC(C)C | inactive | – |
| CCOC(=O)C(C)OC(=O)c1cc(Oc2ccc(C(F)(F)F)cc2Cl)ccc1[N+](=O)[O-] (stereo not given) | inactive | – |
| COCc1cnc(C2=NC(C)(C(C)C)C(=O)N2)c(C(=O)O)c1 (stereo not given) | inactive | – |
| CC(C)N1C(=O)c2ccccc2NS1(=O)=O | inactive | – |
| N#Cc1c(Cl)cccc1Cl | inactive | – |
| Cc1nc(N(C)C)nc(OC(=O)N(C)C)c1C | inactive | – |
| Clc1nc(Cl)nc(Nc2ccccc2Cl)n1 | inactive | – |
| OC(c1ccc(Cl)cc1)(c1ccc(Cl)cc1)C(Cl)(Cl)Cl | – | 110 µM (active) |
| CC1(C)C(C=C(Cl)Cl)C1C(=O)OC(C#N)c1cccc(Oc2ccccc2)c1 (stereo not given) | inactive | – |
| O=P(O)(O)CCCl | inactive | – |
| CC1(C)CCC(=Cc2ccc(Cl)cc2)C1(O)Cn1cncn1 (stereo not given) | inactive | – |
| N#Cc1c[nH]cc1-c1cccc2c1OC(F)(F)O2 | inactive | – |
